Measurements from PubChem BioAssay (NCATS).
Results filed as inconclusive are left out. Where a call stands in place of a potency, no number is given. Unmarked numbers belong to inactive results. The source made the active and inactive calls. Calls follow the shape of the dose curve; as a rule, active = well fitted cell-killing curve with a large enough effect; inconclusive = small, poorly fitted or top-dose-only effect, or effect the other way; inactive = flat fitted curve, though single readings scatter. Where a SMILES comes first, the peptide text is derived from it. The star is where a group is joined. AFC = O=c1cc(C(F)(F)F)c2ccc(N*)cc2o1

The compounds below were run on Hek293T (assay: Primary qHTS to identify gynecologic anti-cancer compounds using libraries of approved drugs and bioactive compounds (AID 1345084; also: nearly all actives have a fitted effect of over 55% in size)). Settings: Gynecologic cancer cell panel viability, ATPlite luminescence, 48 h, control line for the selectivity index; series mostly up to 57.5 µM.
In short: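 Cytotoxicity screen measuring ATP content by luciferase luminescence. Each compound is applied at five concentrations for 48 h at 37 C with 5% CO2.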
`CCC(C)C(=O)O[C@H]1CCC=C2C=C[C@H](C)[C@H](CC[C@@H](O)C[C@@H](O)CC(=O)O)[C@H]21` (some centres undefined) was tested, and the Potency was “inactive”.
For `CC(=O)NC1C(OC(C)(C)C2CCC3(C)C=C(C4CCC5C4(C)CC(O)C4OC(C(C)(C)O)CCC45C)CCC3O2)OC(CO)C(O)C1O` (centres undefined), the Potency was “inactive”.
In the case of `CC(=O)O[C@@H]1c2c3c(cc(O)c2C(=O)O[C@@H]1C)O[C@@]1(C)[C@@H](O)C[C@H]2C(C)(C)C(=O)C=C[C@]2(C)[C@@H]1C3`, the Potency is reported as “inactive”.
`COc1c(C)c(OCC(O)C(C)(C)O)cc2c1COC2=O` (centres undefined) was tested, and the Potency was “inactive”.
`CC(=O)CC1CCC(C(C)C(=O)OCC(O)CO)O1` (centres undefined) was tested, and the Potency was “inactive”.
In the case of `O=C(O)COCCN1CCN([C@H](c2ccccc2)c2ccc(Cl)cc2)CC1`, the Potency is reported as “inactive”.
For `Nc1nc2c(ncn2[C@@H]2O[C@@H]3COP(=O)(O)O[C@H]3[C@H]2O)c(=O)[nH]1`, the Potency was “inactive”.
For `CC1=C(C(=O)O)/C(=C/CO[C@@H]2O[C@H](COC(=O)/C=C/c3ccc(O)cc3)[C@@H](O)[C@H](O)[C@H]2O)C(O)C1` (some centres undefined), the Potency was “inactive”.
`Cc1cc(C)c2c(N)c(C(=O)NCc3ccc(Cl)cc3)sc2n1` was tested, and the Potency was “inactive”.
With `CC(=O)OC1C(O)C2C(C)C3=CC(=O)OC3(O)CC2C2(C)CCCC(C)(CO)C12` (centres undefined) the Potency was “inactive”.
For `CC(C)C(NC(=O)c1ccc2ccccc2n1)C(=O)NC(CC(=O)O)C(=O)COc1c(F)cccc1F` (centres undefined), the Potency was “inactive”.
`O=C(Nc1ccc(-c2ccncc2)cc1)N[C@H](CO)c1ccccc1` was tested, and the Potency was “inactive”.
With `CC1=CC2/C=C(\C)CC[C@@H](O)[C@@H](O)[C@@H]3O[C@@H]3C(=O)[C@]23C(=O)N[C@@H](CC(C)C)[C@@H]3[C@@H]1C` (some centres undefined) the Potency was “inactive”.
With `O=C(NCC(O)CO)c1ccncc1Nc1ccc(I)cc1F` (centres undefined) the Potency was “inactive”.
In the case of `CC1(C)CC2=C3C=CC4C5(C)CCC(O)C(C)(C)C5CCC4(C)C3(C)CCC2(C)C(O)C1` (centres undefined), the Potency is reported as “inactive”.
In the case of `COC(=O)C1=CO[C@@H](O[C@@H]2O[C@H](CO)[C@@H](O)[C@H](O)[C@H]2O)[C@H]2[C@@H]1CC(OC)O[C@@H]2C` (some centres undefined), the Potency is reported as “inactive”.
`C[C@@H]1O[C@@H](O[C@@H]2[C@@H](O[C@@H]3O[C@@H](C)[C@H](O[C@@H]4OC[C@H](O)[C@H](O[C@@H]5OC[C@@H](O)[C@H](O)[C@H]5O)[C@H]4O)[C@@H](O[C@@H]4OC[C@](O)(CO)[C@H]4O)[C@H]3O)[C@H](OC(=O)[C@]34CCC(C)(C)C[C@H]3C3=CCC5[C@@]6(C)C[C@H](O)[C@H](O[C@@H]7O[C@H](CO[C@@H]8OC[C@H](O)[C@H](O)[C@H]8O)[C@@H](O)[C@H](O)[C@H]7O)C(C)(C)C6CC[C@@]5(C)[C@]3(C)C[C@H]4O)OC[C@H]2O)[C@H](O)[C@H](O)[C@H]1O` (some centres undefined) was tested, and the activity change, negative = cytotoxicity was -4.92% [at 6.55 µM].
`C=C1CCCC2(C)CC3(OC)OC(=O)C(C)=C3CC12` (centres undefined) was tested, and the Potency was “inactive”.
With `CC(C)=CCC/C(C)=C/CCC1(C)Oc2c(c(O)cc3c2CN(C(CCC(=O)O)C(=O)O)C3=O)CC1O` (centres undefined) the Potency was “inactive”.
With `C=C(C(=O)O)C1CCC2(C)CCC(O)C(=C)C2C1` (centres undefined) the Potency was “inactive”.
In the case of `CC12CCC3c4ccc(OC5OC(C(=O)O)C(O)C(O)C5O)cc4CCC3C1CCC2O` (centres undefined), the Potency is reported as “inactive”.
`CC(=O)N[C@@H](Cc1c[nH]c2ccccc12)C(=O)N[C@@H](CCC(=O)O)C(=O)N[C@@H](Cc1cnc[nH]1)C(=O)N[C@@H](CC(=O)O)C(=O)Nc1ccc2c(C(F)(F)F)cc(=O)oc2c1` (Ac-WEHD-{AFC}) was tested, and the Potency was “inactive”.
Work on `C[C@@H]1O[C@@H](O[C@H]2[C@@H](OC(=O)[C@]34CCC(C)(C)CC3C3=CCC5[C@@]6(C)C[C@H](O)[C@H](O[C@@H]7O[C@H](C(=O)O)[C@@H](O)[C@H](O)[C@H]7O)[C@@](C)(C(=O)O)C6CC[C@@]5(C)[C@]3(C)CC4)OC[C@H](O)[C@@H]2O)[C@H](O)[C@H](O)[C@H]1O[C@@H]1OC[C@@H](O)[C@H](O)[C@H]1O` (some centres undefined) yielded an activity change, negative = cytotoxicity of -0.464% [at 11.6 µM].
`CC12CCC(C(OC3OC(COC4OCC(O)(CO)C4O)C(O)C(O)C3O)C1)C(C)(C)O2` (centres undefined) was tested, and the Potency was “inactive”.
In the case of `O=C(/C=C\c1ccc(O)cc1)N[C@@H](Cc1ccc(O)cc1)C(=O)O`, the Potency is reported as “inactive”.
In the case of `O=C(O)c1cccc(S(=O)(=O)N2CCc3ccccc3C2)c1`, the Potency is reported as “inactive”.
`C[C@@H]1O[C@@H](O[C@H]2[C@H](O)[C@@H](O[C@@H]3O[C@H](CO)[C@@H](O)[C@H](O[C@@H]4O[C@H](CO)[C@@H](O)[C@H](O)[C@H]4O)[C@H]3O)[C@H](O[C@H]3CC[C@@]4(C)C(=CC[C@@H]5C4CC[C@@]4(C)C5C[C@@H]5OC6(CC[C@@](C)(CO[C@@H]7O[C@H](CO)[C@@H](O)[C@H](O)[C@H]7O)O6)[C@@H](C)[C@@H]54)C3)O[C@@H]2CO)[C@H](O)[C@H](O)[C@H]1O` (some centres undefined) showed an activity change, negative = cytotoxicity of 9.02% [at 6.55 µM].
For `COc1ccc(/C=C/C(=O)O[C@H]2[C@H](O[C@H]3[C@@H]4C=CO[C@@H](O[C@@H]5O[C@H](CO)[C@@H](O)[C@H](O)[C@H]5O)[C@@H]4[C@@]4(CO)O[C@@H]34)O[C@@H](C)[C@H](O)[C@H]2OC(C)=O)cc1`, the Potency was “inactive”.
In the case of `COC(=O)C12C(=O)C(C)=C(O)C1(C)C(C)=CC1C3(CO)CCC(O)C(C)(C)C3CCC12C` (centres undefined), the Potency is reported as “inactive”.
`C=C1[C@H](OC(C)=O)[C@H]2[C@@H](OC(C)=O)[C@](C)(OC(C)=O)C[C@]2(OC(C)=O)C(=O)[C@H](C)/C=C/C(C)(C)C(=O)[C@H](OC(=O)C(C)C)[C@H]1OC(C)=O` was tested, and the Potency was “inactive”.
For `COC(=O)N(C)c1c(N)nc(-c2nn(Cc3ccccc3F)c3ncccc23)nc1N`, the Potency was “inactive”.
With `C=C1C[C@]23C[C@H]1CC[C@H]2[C@@]1(C)CCC[C@@]2(C)C(=O)O[C@@H]([C@@H]3O)[C@@H]12` the Potency was “inactive”.
`CC(O)CCC1C(CO[C@@H]2O[C@H](CO)[C@@H](O)[C@H](O)[C@H]2O)CC(O)CC1(C)C` (some centres undefined) was tested, and the Potency was “inactive”.
`CC1=C2C[C@H]3O[C@@]3(C)CCC3O[C@@]3(C)C[C@@]2(O)OC1=O` (some centres undefined) was tested, and the Potency was “inactive”.
With `O=C(O)Cc1cn(C2OCC(O)C(O)C2O[C@@H]2O[C@H](CO)[C@@H](O)[C@H](O)[C@H]2O)c2ccccc12` (some centres undefined) the Potency was “inactive”.
`CC(C)C(C#N)O[C@@H]1O[C@H](CO[C@@H]2O[C@@H](C)[C@H](O)[C@@H](O)[C@H]2O)[C@@H](O)[C@H](O)[C@H]1O` (some centres undefined) was tested, and the Potency was “inactive”.
For `COC1CC(OC2CCC3(C)C(=CCC4C3C(OC(C)=O)C(OC(=O)/C=C/c3ccccc3)C3(C)C(C(C)O)CCC43O)C2)OC(C)C1OC1CC(OC)C(OC2OC(C)C(OC3OC(CO)C(O)C(O)C3O)C(OC)C2O)C(C)O1` (centres undefined), the activity change, negative = cytotoxicity was -0.285% [at 6.55 µM].
For `C=C1C(O)CC2C(C(=O)O)=COC(O[C@@H]3O[C@H](COC(=O)/C=C/c4ccc(O)cc4)[C@@H](O)[C@H](O)[C@H]3O)C12` (some centres undefined), the Potency was “inactive”.
With `CC(=O)O[C@H]1CC[C@H](C)[C@@]2(C)[C@H](OC(C)=O)c3c(C)coc3C(=O)[C@H]12` the Potency was “inactive”.
